In PubChem BioAssay AID1467 (National Center for Advancing Translational Sciences (NCATS), 2008):
Fewer than 10 of roughly 230,000 compounds were called active. Calls come from the whole dose curve; as a rule, active = well fitted curve in the direction sought with a large enough effect; inconclusive = small, poorly fitted or top-dose-only effect, or effect the other way, or another doubt; inactive = no such curve, though single readings can be large or run the other way. The list is a sample of the results.

biological target: Alpha-galactosidase A (Homo sapiens) (UniProt P06280); assay: qHTS Assay for Inhibitors of Human alpha-Galactosidase at pH 4.5.; conditions: purified enzyme, 4-MU-alpha-Gal fluorescence; series mostly up to 105 µM
Sequence (P06280 whole entry, looked up): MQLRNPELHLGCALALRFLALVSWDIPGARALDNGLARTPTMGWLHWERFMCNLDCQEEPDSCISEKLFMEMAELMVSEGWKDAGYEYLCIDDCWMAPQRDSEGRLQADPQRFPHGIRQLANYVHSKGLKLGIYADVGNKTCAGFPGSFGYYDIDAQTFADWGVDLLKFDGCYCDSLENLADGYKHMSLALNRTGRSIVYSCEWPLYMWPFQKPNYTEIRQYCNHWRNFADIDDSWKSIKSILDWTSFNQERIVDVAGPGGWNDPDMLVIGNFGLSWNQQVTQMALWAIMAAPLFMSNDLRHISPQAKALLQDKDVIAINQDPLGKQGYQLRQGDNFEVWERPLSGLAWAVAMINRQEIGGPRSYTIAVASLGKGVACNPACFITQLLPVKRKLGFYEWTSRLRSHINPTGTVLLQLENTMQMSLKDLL
Description: NIH Chemical Genomics Center [NCGC]
NIH Molecular Libraries Probe Production centers Network [MLPCN]
Assay Submitter (PI): Wei Zheng
Alpha-galactosidase is a homodimeric glycoprotein that hydrolyzes the terminal alpha-galactosyl moieties from glycolipids and glycoproteins. Deficiency of this enzyme results in Fabry Disease with progressive accumulation of globotriaosylceramide and other glycosphingolipids in vascular endothelial cells that causes renal failure, myocardial infarction and stroke, and premature death in patients. It has been reported that the improper folding and trafficking of alpha-galactosidase resulting from the genetic mutations may account for a significant numbers of Fabry patients. […] We optimized this alpha-galactosidase assay in 1536-well plate format for identifying the novel small molecule inhibitors with the structures other than the sugar analogs in order to develop the new pharmacological chaperones. Although this assay has the same protocol as PubChem AID 992, this is a separate project and, therefore, is published as a separate assay
NCGC Assay Protocol Summary:
This is a fluorogenic enzyme assay with 4-Methylumbelliferyl alpha-D-galactopyranoside as the substrate and human […] as the enzyme preparation. Upon the hydrolysis of this fluorogenic substrate, the resulting product, […]. 4-Methyllumbelliferone, can be excited at 365 nm and emits at 440 nm. This fluorescence which can be detected by a standard fluorescence plate reader. Data were normalized to the controls for basal activity (without enzyme) and 100% activity (with enzyme). In the AC50 values were determined from concentration-response data modeled with the standard Hill equation.
Assay buffer: 50 mM citric acid (titrated with potassium phosphate to pH 4.5), 0.005% Tween-20, pH 4.5. (pH 4.5 is an optimal condition for this enzyme assay)
1536-well assay protocol for the human alpha-galactosidase:
(1) Add 2 ul/well of enzyme (12 nM final)
(2) Add 23 nL compounds in DMSO solution. The final titration was 0.7 nM to 77 uM.
(3) Add 1 ul of substrate (400 uM final)
(4) Incubate at room temperature for 20 min.
(5) Add 2 ul stop solution (1M NaOH and 1M Glycine mixture, pH 10)
(6) Detect the assay plate in a ViewLux plate reader (PerkinElmer) with Ex=365 nm and Em=440nm.
Keywords: MLSMR, MLPCN, NIH Roadmap, qHTS, NCGC, : Alpha-galactosidase, Fabry Disease, pharmacological chaperone, chaperone therapy

Activity change, negative = inhibition, inactive:
Cc1cn(C2OC[C@@H](O)[C@@H]2CO)c(=O)[nH]c1=O (some centres not stated)
Brc1ccc(C2=NCCC(c3ccccc3)O2)cc1 (configuration not stated)
C[C@@H]1C(c2ccc(F)cc2)=NN(c2ccc(Br)cc2)[C@H]1C(=O)N1CCOC1=O
Cc1csc(SCC(=O)Nc2sccc2C#N)n1
COC(=O)c1ccc(S(=O)(=O)N(CCO)Cc2ccccc2)n1C
Nc1nc(C23CC4CC(CC(C4)C2)C3)cs1
CN(CCc1cn[nH]c1)C(=O)CC1C(=O)NCCN1Cc1cccc(Oc2ccccc2)c1 (configuration not stated)
Cc1cc(C)nc(SC2CCCCC2NS(=O)(=O)c2ccc(Cl)cc2)n1 (configuration not stated)
Cc1ccc(S(=O)(=O)N2CCC(C(=O)OCC(=O)N3CC(=O)Nc4ccccc43)CC2)cc1
Cc1ccc(C2CC(c3cccc(NS(C)(=O)=O)c3)=NN2S(C)(=O)=O)cc1 (configuration not stated)
CCOC(=O)C1=C(C)c2ccccc2OC1(C)C(=O)OCC (configuration not stated)
Cc1cccc(NC(=S)NCc2ccc3[nH]c4c(c3c2)CCCC4)c1
COc1ccc(-c2c(C)cc3oc(=O)cc(-c4ccccc4)c3c2C)cc1OC
OC[C@H]1O[C@@H](n2cnc3c(NC4CCCC4)ncnc32)[C@H](O)[C@H]1O
COC1(C2=NCCN2)COc2ccccc2O1 (configuration not stated)
COC(C)C(C(=O)OCC1=CCN2CC[C@H](O)[C@@H]12)C(C)C (some centres not stated)
COc1ccc(-c2nc3c(c4c2C[C@H](c2ccccc2)OC4)CN(C(=O)c2ccco2)CC3)c(C)c1
CCn1c(SCC(=O)Nc2ccc(C)cc2)nc2nc3c(cc2c1=O)CCCC3
Cc1cc(N)n(-c2ccc(S(=O)(=O)N3CCCC3)cc2[N+](=O)[O-])n1
Cc1cc(Cl)ccc1OCc1nc(-c2ccncc2)no1
CC(C)(C)NS(=O)(=O)CC12CCC(CC1=O)C2(C)C (configuration not stated)
CCn1c(SCc2ccccc2)nc2c(c1=O)SCC2
COc1ccc(-c2nc3c(c4c2C[C@H](c2ccccc2)OC4)CN(C(=O)C2CC2)CC3)c(C)c1
C=CCN1c2ccccc2[C@]23C[C@@H](C(=O)OC)N(S(=O)(=O)c4ccc([N+](=O)[O-])cc4)C2=NC(C(=O)OC)=C(C(=O)OC)[C@H]13
O=C(CSc1cccc[n+]1[O-])c1ccc(Cl)cc1
O=C(NCc1cccnc1)c1cnc2ccccc2n1
CCCCS(=O)(=O)N1C2=NC(C(=O)OC)=C(C(=O)OC)[C@@H]3N(Cc4ccccc4)c4ccccc4[C@]23C[C@H]1C(=O)OC
Nn1c(SCC(=O)Nc2nccs2)nncc1=O
O=c1[nH]c(SCc2cccc(F)c2)nc2ccccc12
COc1ccc(/C=N/OCC(=O)N(Cc2ccccc2)c2ccccc2C(=O)O)cc1
O=C(COc1cccc(F)c1)Oc1ccc(C(=O)c2ccccc2)cc1
COc1ccc(-c2nc3c(c4c2C[C@H](c2ccccc2)OC4)CN(S(=O)(=O)c2c(C)noc2C)CC3)c(C)c1
